Results as given in PubChem BioAssay AID489042 (NMMLSC, 2010).
“And” between values parts separate entries of the source, which are not always exact repeats. Equal entries are not always repeated. Some compounds were tested as several samples or in several runs, with calls that do not always agree. The source made the active and inactive calls. Rule as the data show it: active = inhibition score above about 11; inactive = the rest.

Assay: yeast proliferation inhibition, dose response, BY4741, OD595, 24 h (AID 489042)
Conditions: S. cerevisiae BY4741 growth, stronger effect = higher value

| Compound | inhibition score |
| --- | --- |
| O=C1c2c(O)ccc(O)c2C(=O)c2c(NCCNCCO)ccc(NCCNCCO)c21 | 0 (inactive) |
| Cc1cc2nc3ccc(N(C)C)cc3nc2cc1N | 0 (inactive) |
| Cc1cc(C)c2[nH]c3nc(SCC(=O)O)nnc3c2c1 | 0 (inactive) |
| COc1cccc2nc3cc(C)c(C)cc3nc12 | 10 (inactive) |
| NC(=O)CSc1nnc(-c2ccc([N+](=O)[O-])cc2)o1 | 0 (inactive) |
| Cc1ccccc1NC(=O)c1cccc2nc3ccccc3nc12 | 0 (inactive) |
| O=C(Nc1cccc(Cl)c1)Nc1ccc2nccnc2c1 | 0 (inactive) |
| Cc1ccc(-c2nn(C(C)(C)C)c3ncnc(N)c23)cc1 | 21 (active) |
| O=C(OCc1c(F)cccc1Cl)c1cnc2ccccc2n1 | 0 (inactive) |
| COc1ccc2nc3ccccc3nc2c1NC(=O)c1ccccc1Cl | 0 (inactive) |
| c1ccc2nc3ccccc3nc2c1 | 21 (active) |
| CCn1c2ccccc2c2n[nH]c(=S)nc21 | 0 (inactive) |
| C=CCOn1c(=O)c(-c2cccs2)[n+]([O-])c2ccccc21 | 0 (inactive) |
| CSc1nnc2c3cc(F)ccc3n(C)c2n1 | 21 (active) |
| O=C(Nc1ccc2nc3ccccc3nc2c1)c1ccccc1 | 21 (active) |
| CCN(CC)C(=O)c1cccc2nc3ccccc3nc12 | 0 (inactive) |
| COc1ccc2nc3ccccc3nc2c1 | 10 (inactive) and 21 (active) |
| Cc1cccc2nc3ccccc3nc12 | 10 (inactive) |
| O=C(c1cccc2nc3ccccc3nc12)N1CCOCC1 | 0 (inactive) |
| CSc1nnc(-c2ccc([N+](=O)[O-])cc2)o1 | 0 (inactive) |
